The text below walks through data of PubChem BioAssay AID1851 (National Center for Advancing Translational Sciences (NCATS), 2009).

“And” between values parts separate entries of the source, which are not always exact repeats. Equal values may be shown once. About 5,800 (36%) of roughly 16,000 compounds were called active. About 23% were inconclusive and are not listed. The call rests on the fitted dose curve; in most records, active means well fitted curve in the direction sought with a large enough effect; inconclusive means small, poorly fitted or top-dose-only effect, or effect the other way; inactive means no such curve, though single readings can be large or run the other way. This is one part of the list.
On the % scale 0 is the no-effect control and ±100 the full control effect.

The target in this test is Cytochrome P450 2C19 (Homo sapiens) (UniProt P33261). The experiment in a line: Cytochrome panel assay with activity outcomes. The following applies: recombinant CYP, pro-luciferin dealkylation, luminescence, p450-cyp2c19; series mostly up to 57.1 µM.
Chain of Cytochrome P450 2C19 (Homo sapiens) (P33261 whole entry, looked up): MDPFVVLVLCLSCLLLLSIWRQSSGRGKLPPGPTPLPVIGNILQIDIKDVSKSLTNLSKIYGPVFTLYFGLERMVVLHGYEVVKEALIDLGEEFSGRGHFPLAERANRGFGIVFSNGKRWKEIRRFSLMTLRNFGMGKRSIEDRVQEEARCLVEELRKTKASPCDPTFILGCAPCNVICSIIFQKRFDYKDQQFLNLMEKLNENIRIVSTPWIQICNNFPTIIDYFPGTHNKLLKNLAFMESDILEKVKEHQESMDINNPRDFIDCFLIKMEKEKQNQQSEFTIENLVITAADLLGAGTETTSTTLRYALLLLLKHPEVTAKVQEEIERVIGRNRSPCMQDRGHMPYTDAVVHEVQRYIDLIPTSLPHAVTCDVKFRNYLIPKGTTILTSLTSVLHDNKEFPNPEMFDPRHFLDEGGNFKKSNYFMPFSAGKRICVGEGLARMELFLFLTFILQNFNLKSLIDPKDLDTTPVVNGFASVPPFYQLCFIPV
As for `CO/N=C(\C)CCN1CCCc2nc(C)c(C)cc21`, the activity, negative = inhibition is -7.2% [at 11.4 µM] (inactive).
For the compound `O=C(c1cccc(F)c1)N1CCC2(CCCN(c3ccccc3)C2)CC1`, the AC50 was 5.01 µM (active).
On to `N#Cc1cccc(-c2cc(NCc3cccs3)ncn2)c1`, for which the AC50 was 10 µM (active).
On to `Cc1ccc(NS(=O)(=O)c2cc(C(=O)N3CCc4ccccc4C3)ccc2Cl)cc1`, for which the AC50 is 1.58 µM (active).
For the compound `COc1ccccc1C/C(N)=N/OC(=O)c1ccc(C)c([N+](=O)[O-])c1`, the AC50 is 8.91 µM (active).
Turning to `CC1=C(C(=O)NCCN2CCN(C)CC2)C2(CCC(C)CC2)OC1=O` (stereo not given), the AC50 result is “inactive”.
Turning to `CC(C)NC(=O)N1CCC2(CC1)CCN(C(=O)c1ccncc1)CC2`, the AC50 entry is “inactive”.
On the same count and under the same terms, the value for `N=C(N)SCc1nc(-c2ccc(Cl)cc2)no1` was 1 µM (active); that for `COc1ccc(CCNC(=O)COC(=O)c2cnc(C)cn2)cc1` was “inactive”.
Consider `CN1Cc2c(N)cccc2[C@H](c2ccccc2)C1`, for which the AC50 result is “inactive”.
Still for that read-out and setting: then `CCOC(=O)c1c(NC(=O)c2c(Br)cnn2C)c(C#N)nn1-c1ccccc1`, with 11.2 µM (active).
For the compound `COc1cccc(Sc2cc(N3CCOCC3)nc(-c3ccccc3)n2)c1`, the AC50 is 14.1 µM (active).
Turning to `O=C(CN1C(=O)c2ccccc2C1=O)NC1(C(=O)O)CCCC1`, the activity, negative = inhibition was 20.8% [at 11.4 µM] (inactive).
In the case of `CC[N+](CC)(CC)CC[C@](O)(c1ccccc1)C1CCCCC1`, the AC50 result was “inactive”.
Regarding `Nc1nc2c(c(=O)[nH]1)CN(c1ccc(S(N)(=O)=O)cc1)CN2`, the activity, negative = inhibition was 24.4% [at 11.4 µM] (inactive).
In the case of `O=c1ccn(-c2cccc(C(F)(F)F)c2)nc1-c1ccn(-c2ccccc2F)n1`, the AC50 is 17.8 µM (active).
`CC1CCC(C(=O)O)([C@H](Br)C(=O)O)CC1` (stereo not given in full): the activity, negative = inhibition was -0.894% [at 11.4 µM] (inactive).
As to `OC[C@@H]1O[C@@H](n2cnc3c(NC4CCCC4)ncnc32)[C@H](O)[C@H]1O`, the AC50 entry is “inactive”.
For `Nc1nc(N)c2[nH]cnc2n1` (tested in a mixture with another compound), the activity, negative = inhibition is 6.99% [at 11.4 µM] (inactive).
With `COc1cccc(CNC(=O)CCNC(=O)Cn2ccc3ccccc3c2=O)c1`, the AC50 result was “inactive”.
Still for that read-out and setting: then `CCSc1nc2ccccc2n1C(=O)/C=C\c1ccc(OC)c(OC)c1`, with 7.94 µM (active).
`Cn1c(=O)c(-c2ccc(Cl)cc2)nc2cnc(N3CCOCC3)nc21`: the AC50 result was “inactive”.
`Cc1cccc(CN2CCN(CC(=O)O)C2=O)c1`: the AC50 result was “inactive”.
For `COc1ccc2nc(N3C(=O)CC(Cc4ccc(Cl)cc4)C3=O)sc2c1` (stereo not given), the AC50 was 3.55 µM (active).
For `OCCN=c1cc(-c2ccccc2)oc2ccc(Cl)cc12`, the AC50 is 1.58 µM (active).
On the same count and under the same terms, the value for `O=C(c1ccccc1)c1c[nH]c(C(=O)NCc2cccnc2)c1` was 14.1 µM (active).
As to `COc1cccc2c1C(=N)c1c(O)c3c(c(O)c1C2=O)C[C@](O)(C(C)=O)C[C@@H]3O[C@H]1C[C@H](N)[C@@H](O)[C@H](C)O1`, the activity, negative = inhibition is -44.3% [at 11.4 µM] (inactive).
Consider `CCOC(=O)CCCN`, for which the activity, negative = inhibition was 31.2% [at 11.4 µM] (inactive).
On the same count and under the same terms, the value for `O=C(O)C1=C/C(=C(/c2ccccc2)c2cc(C(=O)O)c(O)c3ccccc23)c2ccccc2C1=O` was 29% [at 11.4 µM] (inactive) and -20.5% [at 11.4 µM] (inactive).
For `COC(=O)c1sc2ccccc2c1-n1cccc1C(=O)C(=O)Nc1ccc(Cl)cc1`, the AC50 is 5.01 µM (active).
Regarding `CC(C)=C1C(=O)NN(c2ccc(F)c(Cl)c2)C1=O`, the AC50 entry is “inactive”.
As to `O=C1CC2(CCCC2)CC(=O)N1CCCCNC[C@H]1COc2ccccc2O1`, the AC50 result is “inactive”.
`CO[C@H]1COC(=O)[C@@H](Cc2ccccc2)NC(=O)[C@@H](C)COC(=O)C/C=C\[C@@H]1C`: the activity, negative = inhibition is -5.86% [at 11.4 µM] (inactive).
As for `Cc1ccc(N2CC(C(=O)Nc3cc(C)on3)CC2=O)cc1` (stereo not given), the AC50 was 5.62 µM (active).
Same read-out and setting: then `O=C(NCC1COc2ccccc2O1)C1CCN(S(=O)(=O)c2cccc3nsnc23)CC1` (stereo not given), with 14.1 µM (active).
For `O=C(c1cnccn1)N1CCC2(CC1)CN(c1cccc(-c3ccccc3)c1)C2`, the AC50 result is “inactive”.
`COc1ccccc1/C=C/C=N/N1CCN(Cc2cccc3ccccc23)CC1`: the AC50 is 14.1 µM (active).
For `c1ccc(Oc2cc(-c3ccccc3)ncn2)cc1`, the AC50 was 2.51 µM (active).
Still for that read-out and setting: then `O=C(c1cnccn1)N1CCC[C@@]2(CCN(c3ccncc3)C2)C1`, with “inactive”; and `c1cn(-c2ncnc3ccc(-c4ccoc4)cc23)cn1`, with 10 µM (active).
In the case of `Cc1ccc(CNCC(O)(c2ccc(F)cc2)c2ccc(F)cc2)cc1`, the AC50 is 11.2 µM (active).
For the compound `COc1ccc([C@@H]2CC(=O)c3c(O)cc(O[C@H]4O[C@@H](CO[C@H]5O[C@@H](C)[C@@H](O)[C@@H](O)[C@@H]5O)[C@@H](O)[C@@H](O)[C@@H]4O)cc3O2)cc1O`, the activity, negative = inhibition was 4.66% [at 25.6 µM] (inactive).
In the case of `COc1ccc(C(=O)N2CCC[C@@]3(CCN(Cc4ccccc4)C3)C2)cc1`, the AC50 entry is “inactive”.
The same measure, in the same setting: then `CC(NC(=O)Cc1ccc(F)cc1)c1ccccc1` (stereo not given), with 11.2 µM (active); and `Cc1cc(C)c(S(C)(=O)=O)c(Oc2ccc(C(C)(C)C)cc2)n1`, with 7.94 µM (active); and `Cc1ccccc1OCC(=O)NC(=S)Nc1ccc(N2CCOCC2)c(Cl)c1`, with “inactive”.
On to `COc1ccccc1CN1CCC2(CC1)CCN(S(=O)(=O)c1ccccc1)CC2`, for which the AC50 entry was “inactive”.
For `O=C(Nc1cccc(Cl)c1)N1CCN2C(=O)c3ccccc3C12c1ccccc1` (stereo not given), the AC50 was 2.24 µM (active).
`CCOC(=O)c1sc2c(c1C)c(=O)c(C(=O)OCC)cn2CC`: the AC50 result was “inactive”.
Take `O=C(Nc1cccc(C(F)(F)F)c1)c1ccc(Cn2cc(Br)cn2)o1`: the AC50 is 2.24 µM (active).
The same measure, in the same setting: then `Cc1ccc(C(=O)NC(=S)Nc2cc(-c3nc4ccccc4s3)ccc2C)cc1`, with “inactive”; and `Cc1nc(SC(C(=O)c2ccccc2)c2ccccc2)n[nH]1` (stereo not given), with 2.51 µM (active); and `Cc1noc(C)c1C(=O)N1CCC2(CCN(C(=O)NC(C)C)CC2)CC1`, with “inactive”.
In the case of `Cn1ncc2c(Cl)ncnc21`, the activity, negative = inhibition was -3.14% [at 11.4 µM] (inactive).
The same measure, in the same setting: then `CC1=N[C@@](C)(COC(=O)[C@]2(C)N[C@](C)(CO)CO2)COC1=O`, with 40.4% [at 11.4 µM] (inactive).
In the case of `CCN(CC)CCC(=O)Nc1ccc2c(c1)N(C(=O)CN(CC)CC)c1ccccc1CC2`, the AC50 result is “inactive”.
In the case of `CCNCc1cc(OCC)c(OCC(=O)NCCc2ccccc2)cc1Cl`, the AC50 was 1.58 µM (active).
Take `O=C(O)c1c(Cl)c(Cl)c(Cl)c(Cl)c1C(=O)Nc1ccc2cn[nH]c2c1`: the activity, negative = inhibition is -27.8% [at 11.4 µM] (inactive).
For `COCCNc1cc(-c2ccccc2C(F)(F)F)ncn1`, the AC50 is 7.94 µM (active).
Consider `COc1ccc([N+](=O)[O-])cc1NCc1ccccc1C`, for which the AC50 was 2.82 µM (active).
Turning to `CCCCCCN(CCCCCC)C(=O)Cc1c(-c2ccc(F)cc2)[nH]c2ccccc12`, the AC50 was 3.98 µM (active).
`CCO/C([O-])=N/c1c[n+](N2CCOCC2)no1`: the activity, negative = inhibition was -25.7% [at 25.6 µM] (inactive).
Consider `O=C(CN(Cc1ccco1)C(=O)c1cccc(Cl)c1)Nc1c(Cl)cc(Cl)cc1Cl`, for which the AC50 was 10 µM (active).
On to `Cc1[nH]nc2nc(SCC(=O)NCC3CCCO3)n(-c3ccc(Br)cc3)c(=N)c12` (stereo not given), for which the AC50 is 11.2 µM (active).
On to `Cc1cccc(C)c1NC(=O)/C(C#N)=C/c1cccs1`, for which the AC50 was 4.47 µM (active).
`CCNc1ncc2nc(-c3ccc(F)cc3)c(=O)n(-c3ccc(OC)cc3)c2n1`: the AC50 result is “inactive”.
For `COc1cccc(CNCCNC(=O)c2nonc2N)c1`, the AC50 is 15.8 µM (active).
Regarding `O=C(Cc1ccc(Br)cc1)OCC(=O)c1ccc2c(c1)OCCO2`, the AC50 is 15.8 µM (active).
As for `FC(F)(F)c1ccccc1-c1cc(NCCN2CCOCC2)ncn1`, the AC50 entry was “inactive”.
Take `COc1cccc([C@@H]2Oc3ccc(OC)cc3/C(=N/OC[C@@H](C)[C@H](OCc3ccccc3)C(C)C)[C@@H]2O)c1`: the AC50 was 2 µM (active).
For the compound `CC(C/C=N/NC(=O)COc1cc(Cl)ccc1Cl)c1ccccc1` (stereo not given), the AC50 is 0.447 µM (active).
For `CCO[P@]1(=O)OC[C@@H]2O[C@H](n3cnc4c(N)ncnc43)[C@H](O)[C@@H]2O1`, the activity, negative = inhibition was 14% [at 11.4 µM] (inactive).
Turning to `OCCN=C1CCCc2c1[nH]c1ccc(Br)cc21`, the AC50 result is “inactive”.
Take `O=S(=O)(Cc1cc(Oc2ccccc2)nc(-c2ccccc2)n1)c1ccccc1`: the AC50 was 1.26 µM (active).
Consider `CCOC(=O)C1CCN(C(=O)c2ccccc2NC(C)=O)CC1`, for which the AC50 result is “inactive”.
Same read-out and setting: then `O=C(c1sc2ccccc2c1Cl)N(Cc1ccccc1)C1CCS(=O)(=O)C1` (stereo not given), with 3.16 µM (active).
The same measure, in the same setting: the value for `COc1cccc(OC)c1OCCCN1CCOCC1` was “inactive”; that for `CCn1nc2cc(C(=O)NCC34CC5CC(CC(C5)C3)C4)ccc2c1OC` was 22.4 µM (active).
Take `CCn1c(SCC(=O)Nc2ccc3c(c2)OCCO3)nc2c(c1=O)SC(C)C2` (stereo not given): the AC50 is 8.91 µM (active).
Consider `COC(=O)[C@@H]1C[C@H]1[C@@H](NC(=O)Oc1ccc(F)cc1)c1ccccc1`, for which the AC50 is 10 µM (active).
On to `CCNc1ncc2nc(-c3cc(F)cc(F)c3)c(=O)n(CCC#N)c2n1`, for which the AC50 result is “inactive”.
The same measure, in the same setting: the value for `CCC1CCCCN1Cc1cc(OC)c(O)c([N+](=O)[O-])c1` (stereo not given) was “inactive”; that for `COc1ccccc1NC(=O)c1cnc2n(c1=O)CCS2` was “inactive”.
For `CNc1nc(C)cc(C)c1S(=O)(=O)c1ccc(C)cc1`, the AC50 is 0.631 µM (active).
With `CC(C)=CCC/C(C)=C/CO/N=C1/[C@H]2O[C@@H]2[C@@H](O)[C@H]2[C@H]1CCn1c(=O)n(Cc3cc4c(cc3Cl)OCO4)c(=O)n12`, the activity, negative = inhibition was 9.01% [at 11.4 µM] (inactive).
Regarding `COc1ccccc1-c1nccc(NCc2cccc(C)c2)n1`, the AC50 is 10 µM (active).
Regarding `COC(=O)c1ccc(Oc2cc(C)nc(-n3nc(C)cc3C)n2)cc1`, the AC50 is 7.94 µM (active).
On to `CCC(=O)N1CCc2cc(S(=O)(=O)NC(C(=O)NCc3ccc(F)cc3)C(C)C)ccc21` (stereo not given), for which the AC50 result was “inactive”.
Consider `O=C(O)C1=CCCNC1`, for which the AC50 entry was “inactive”.
In the case of `COc1ccc2nccc(SCC(=O)O)c2c1`, the activity, negative = inhibition was -14.8% [at 11.4 µM] (inactive).
`CCn1c(SCC(=O)c2ccc3ccccc3c2)nnc1-c1cccs1`: the AC50 was 0.708 µM (active).
With `NC(=S)SCCC(=O)O`, the activity, negative = inhibition was -6.93% [at 11.4 µM] (inactive).
As for `Cc1ccccc1N1C(=O)c2cc(S(N)(=O)=O)c(Cl)cc2N[C@H]1C`, the activity, negative = inhibition is 5.2% [at 25.6 µM] (inactive).
For the compound `CSc1c(-c2ccccc2)nc2ccc(Cl)cc2c1C(=O)O`, the AC50 entry is “inactive”.
With `O=C(NNS(=O)(=O)c1ccccc1)c1cccnc1`, the activity, negative = inhibition is 9.95% [at 11.4 µM] (inactive).
